In the supplement of paper PMC9433436:
± gives the standard deviation of the averaged measurements. In all, about 4,100 sequences were measured (“relative kcat/Km (krel) vs genomic leader AAAGAU”: median about 1.7, highest 2% from about 6.5 on). What follows is part of a selection rich in the highest values, with near analogues and random picks from the rest.

Biological target: T1, E. coli RNase P holoenzyme (M1 P RNA + rnpA protein) (UniProt P0A7Y8)
T1 sequence: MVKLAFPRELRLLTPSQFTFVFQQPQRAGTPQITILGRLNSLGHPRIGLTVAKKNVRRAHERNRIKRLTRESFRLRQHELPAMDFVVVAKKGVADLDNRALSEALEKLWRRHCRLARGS
Assay: relative kcat/Km (krel) vs genomic leader AAAGAU (relative (reference leader = 1)); higher = faster RNase P cleavage
Experimental: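 HTS-Kin: a pool of ptRNA-Met (21C construct) with all 4096 combinations of 5' leader nucleotides N(-6) to N(-1) was processed in vitro by E. coli RNase P (P RNA + rnpA/C5 protein) under multiple-turnover conditions at 37 C, pH 8, 17.5 mM MgCl2. Residual substrate was Illumina-sequenced at several fractions reacted, and relative kcat/Km (krel) was computed by internal competition kinetics, calibrated to the genomic leader (AAAGAU = 1). The listed hexamer is the varied N(-6)..N(-1) leader (DNA letters), and it sits between a fixed 5' stem-loop flank (GCAUGCACGAAAGUGCGUGCUAUGAA) and the mature tRNA-Met starting GGCUACGUAGCUCAGUUGG. Two technical replicates are averaged.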

[1] = fraction of substrate reacted: ~13-16% (15.68% repeat 1, 13.17% repeat 2)
[2] = fraction of substrate reacted: ~26-29% (28.66% repeat 1, 26.4% repeat 2)
[3] = fraction of substrate reacted: ~9-10% (9.79% repeat 1, 9.1% repeat 2)

Sequence | relative kcat/Km [1] | relative kcat/Km [2] | relative kcat/Km [3]
CATTAC | 5.16 ± 0.98 | 7.24 ± 2.8 | 4.77 ± 1.5
ACGCAC | 2.12 ± 0.95 | 3.59 ± 1.2 | 1.83 ± 0.3
TACACA | 3.7 ± 0.067 | 5.53 ± 2.6 | 3.05 ± 1.1
GAAGAT | 1.36 ± 0.085 | 1.34 ± 0.35 | 1.93 ± 1.7
CTTCCC | 1.5 ± 1.2 | 1.93 ± 0.53 | 1.37 ± 0.18
CACCGA | 3.9 ± 0.93 | 6.22 ± 2.1 | 3.39 ± 1.4
ATCATT | 4.551 ± 0.032 | 6.49 ± 2.6 | 3.39 ± 1.4
CTCTGC | 5.74 ± 1.6 | 7.34 ± 3 | 3.95 ± 0.21
GACAAT | 3.55 ± 1.1 | 5.83 ± 2.4 | 3.33 ± 1.5
AAACGA | 1.89 ± 0.67 | 2.21 ± 0.41 | 2.12 ± 0.92
GCCAAG | 0.757 ± 0.36 | 2.63 ± 0.93 | 0.818 ± 0.62
GGACAA | 1.34 ± 0.47 | 2.59 ± 0.96 | 0.879 ± 0.43
TCCTTT | 4.6 ± 0.8 | 6.89 ± 2.9 | 3.7 ± 1.8
GGCTTT | 1.76 ± 0.074 | 2.15 ± 0.52 | 2.05 ± 0.44
GGCGAT | 1.52 ± 0.5 | 2.32 ± 0.83 | 1.24 ± 0.38
AACAAG | 1.32 ± 0.57 | 3.26 ± 0.69 | –
TGCCAT | 2.89 ± 0.61 | 4.45 ± 1.8 | 2.8 ± 0.93
TATTAA | 5.12 ± 0.072 | 6.96 ± 2.6 | 4.01 ± 2.3
TCCTAC | 5.74 ± 0.95 | 9.69 ± 4.1 | 4.6 ± 1.6
GTCCGC | 5.24 ± 1.4 | 8 ± 3.3 | 3.94 ± 0.68
ACTTTG | – | 1.31 ± 0.45 | –
CTGAAG | – | 2.05 ± 0.18 | –
GGCAAT | 1.558 ± 0.015 | 3.04 ± 1.2 | 1.76 ± 0.086
ACAAAC | 1.88 ± 1.1 | 2.42 ± 0.36 | 1.92 ± 1.6
GGGTGC | 0.837 ± 0.025 | 1.04 ± 0.35 | 0.876 ± 0.24
TCGGGC | – | 1.18 ± 0.74 | –
AATGCC | 1.43 ± 0.1 | 1.48 ± 0.22 | 2.38 ± 1.7

Sequence | relative kcat/Km [1] | relative kcat/Km [2] | relative kcat/Km [3]
CGTCAT | 4.98 ± 1.9 | 6.96 ± 3.1 | 2.843 ± 0.013
TCCCGA | 4.81 ± 0.41 | 7.64 ± 2.3 | 3.95 ± 1.4
CAGCAA | 2.58 ± 0.032 | 3.08 ± 1 | 2.5 ± 1.1
CACGAG | 2.47 ± 1.2 | 3.69 ± 1.2 | 1.8 ± 0.22
GGCTAA | 2.32 ± 0.78 | 3.19 ± 0.8 | 2.12 ± 0.85
ATGAGA | 0.964 ± 0.71 | 2.28 ± 0.37 | 0.619 ± 0.34
ATCTAA | 5.55 ± 1.1 | 8.58 ± 3.4 | 4.39 ± 1.5
ATCCAG | 1.77 ± 0.18 | 3.83 ± 0.61 | 1.67 ± 0.93
ATCAAG | 1.96 ± 0.14 | 3.87 ± 0.91 | –
GCTATG | – | 1.51 ± 0.12 | –
TACGAT | 2.79 ± 0.68 | 3.63 ± 1.5 | 2.93 ± 1.5
CGACAT | 3.54 ± 1.1 | 4.82 ± 1.8 | 3.05 ± 0.3
TTGCCT | 1.33 ± 0.068 | 2.09 ± 0.58 | 1.95 ± 0.52
GCACGC | – | 1.29 ± 1.2 | –
ATCGGA | 0.728 ± 0.66 | 1.28 ± 1.1 | 0.168 ± 0.15
GCTTAA | 2.36 ± 0.11 | 3.64 ± 0.66 | 1.72 ± 1
TTCATA | 6.15 ± 0.55 | 8.54 ± 3.2 | 4.76 ± 2.5
CCATCT | 1.53 ± 1.1 | 2.64 ± 0.42 | 2.12 ± 1.5
GGGATG | – | 0.779 ± 0.15 | 0.585 ± 0.41
GACAAC | 3.84 ± 1.1 | 6.93 ± 3.1 | 3.9 ± 0.94
ACGCAA | 1.95 ± 0.18 | 2.25 ± 0.13 | 1.95 ± 1.4
TTCACA | 5.55 ± 0.86 | 7.72 ± 3.1 | 4.51 ± 1.9
TTTCTA | 2.3 ± 0.57 | 2.89 ± 1.2 | 2.15 ± 0.72
TGGTAG | – | 0.538 ± 0.38 | –
ACCGCC | 2.93 ± 0.072 | 4.69 ± 1 | 2.87 ± 1.1
CAGGGC | 0.734 ± 0.28 | 0.809 ± 0.4 | –
AGAGGG | – | 0.989 ± 0.85 | –

Sequence | relative kcat/Km [1] | relative kcat/Km [2] | relative kcat/Km [3]
CACGAC | 5.56 ± 2.7 | 7.35 ± 3 | 3.62 ± 0.058
CGTATA | 2.75 ± 0.17 | 3.94 ± 1.5 | 2.37 ± 0.34
ACTGGC | – | 1.69 ± 1.6 | –
ATGCTG | – | 0.658 ± 0.54 | –
GGTAGG | – | 1.74 ± 0.56 | –
TTGCGA | 1.53 ± 0.44 | 1.91 ± 0.14 | 1.1 ± 0.36
ACCCAA | 2.69 ± 0.25 | 4.83 ± 1.9 | 2.3 ± 0.84
TTCGAA | 7.22 ± 2.3 | 10.3 ± 4.3 | 5.32 ± 1.2
CCATAG | 0.327 ± 0.075 | 1.95 ± 0.2 | –
ATCCGA | 4.95 ± 0.73 | 7.19 ± 2.7 | 4.57 ± 1.7
TCCAGA | 4.62 ± 0.77 | 7.93 ± 2.3 | 3.25 ± 0.89
CTAATT | 1.92 ± 0.32 | 2.36 ± 0.52 | 2.55 ± 1
CGCATG | – | 1.43 ± 0.34 | –
CTCGAG | 1.72 ± 1.4 | 3.97 ± 1.3 | 1.8 ± 0.06
CGCTAT | 4.44 ± 1.6 | 5.95 ± 2.4 | 3.49 ± 0.87
TAAAGG | – | 0.833 ± 0.34 | –
TATCTA | 2.24 ± 0.15 | 2.97 ± 1.5 | 2.06 ± 0.75
CTCTAC | 6.63 ± 1.3 | 8.97 ± 3.6 | 4.76 ± 1.6
TGGGAA | 1.31 ± 0.98 | 1.24 ± 0.69 | –
GGTTAT | 1.69 ± 0.19 | 2.83 ± 1.2 | 0.926 ± 0.33
GACTAA | 5.64 ± 1.3 | 8.21 ± 3.3 | 4.15 ± 1.9
TCCAGC | 4.83 ± 0.15 | 6.09 ± 2 | 4.58 ± 2.5
TGAAAG | 1.15 ± 0.57 | 2.65 ± 0.8 | –
TTCAAA | 6.52 ± 1.5 | 9.38 ± 3.5 | 4.87 ± 2.9
ATAGTC | 1.42 ± 1 | 1.68 ± 0.75 | 1.61 ± 0.89
AAGTAA | 3.36 ± 0.17 | 4.47 ± 1.6 | 2.99 ± 1.7
TGTATG | – | 1.93 ± 0.25 | –

Sequence | relative kcat/Km [1] | relative kcat/Km [2] | relative kcat/Km [3]
GAGCAA | 2.27 ± 0.026 | 2.57 ± 0.78 | 1.98 ± 0.29
ATCAGG | – | 1.41 ± 0.062 | 0.528 ± 0.016
TTGCCG | – | 0.519 ± 0.071 | –
GCAATT | 0.851 ± 0.064 | 1.21 ± 0.26 | –
CGCAAT | 2.82 ± 1.1 | 4.14 ± 1.8 | 1.86 ± 0.36
AGATGT | – | 1.84 ± 1.7 | 0.906 ± 0.45
GACTTC | 4.38 ± 2.1 | 6.22 ± 3.3 | 3.65 ± 0.53
AGCAGC | 2.28 ± 0.13 | 3.24 ± 0.54 | 2.23 ± 0.55
GATTGA | 3.98 ± 1.1 | 4.96 ± 2.3 | 2.31 ± 0.22
CACGGT | – | 1.7 ± 0.39 | –
AATTGA | 3.16 ± 0.37 | 4.64 ± 1.2 | 2.34 ± 0.47
GACGTA | 2.86 ± 0.42 | 3.54 ± 1.3 | 2.41 ± 1.4
GATCGA | 2.79 ± 1.2 | 4.26 ± 1.2 | 2.37 ± 0.82
TTATAA | 4.53 ± 0.46 | 6.51 ± 2.4 | 3.65 ± 1.4
CGCGCA | 2.64 ± 0.045 | 3.31 ± 0.91 | 1.86 ± 0.068
GGCACC | 1.01 ± 0.24 | 2.04 ± 0.18 | 1.52 ± 1.3
GACTTA | 4.15 ± 0.96 | 5.78 ± 2.2 | 3.03 ± 0.62
CCCCAA | 3.57 ± 0.21 | 4.97 ± 1.6 | 3.03 ± 1.2
AGCTAT | 3.39 ± 1.1 | 5.23 ± 1.9 | 4.03 ± 1.8
ATCCTT | 4.36 ± 0.24 | 5.37 ± 2.3 | 3.24 ± 1.5
GGACGG | – | 0.782 ± 0.17 | –
TAGGTG | – | 0.812 ± 0.66 | –
GTCGTA | 2.7 ± 0.23 | 3.88 ± 0.79 | 2.55 ± 1.1
GCGGCA | 0.64 ± 0.26 | – | –
